Data taken from the supplement of paper PMC6555819.

These sequences were tested on VDR:RXRa (NR concentration 270 nM, RXRa partner concentration 90 nM) (assay: PBM binding z-score (relative to random genomic background probes); higher = stronger binding; sequences stand for … in GC…GCGATTGACAGCGTAGAATGAAGG).
Experimental: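 Protein-binding microarray (Agilent 4x180K custom design, double-stranded 60-nt probes: 5' GC cap, 34-nt variable region, 24-nt constant primer region; full probe sequence given). Purified or IVT nuclear receptor:RXRα heterodimers (3:1 NR:RXRα, mostly 270:90 nM) or homodimers were incubated for 1 h in PBS with 2% milk and no ligand, then detected with Alexa488 antibodies. Fluorescence from o1-orientation probes (~5 replicates averaged) was converted to z-scores against 500 random hg19 background probes. Variable regions are seed direct-repeat (DR0–DR5) sites, all their single-nucleotide variants and half-site ablations.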

Sequence | PBM binding z-score
GATACAGGGTCAGCTAGAGTCCAGAGTATGGAAA | 4.13
CCTACTGGGCCAAAGGGCATTGATTCCAATGCTC | 0.0732
TCTTGTAGATGAATAGAGGTTAAGAAAGTGCGCT | 1.94
AGAACGAGGGCTATGAGTTGATAGCACGGGTGGC | 0.114
TCAGCTAGGTCAACGATGGTCAGCTAATCTGCTA | 1.53
AGAACGAGGGCACGATGAGTTGATAGCAGAGTAG | 2.32
TCACACAGGTGAAGGTAACTCAGGTACGCAGTCG | 0.751
TCTTGTAGATCAACAGGGGGTTAAGAAAGATCGA | 2.13
CCTCGGAGGACAACAGGCGGTCAGAGCTGCCAGA | -0.555
AGAATGAGGTTACCAAAGATCAGGGCAACGCTTG | 1.69
TCCATTAGTTGAAGGGCAACCGACGAGTCCGTTT | 1.02
ACAGACAGGTGAGTGAAGGTGACTCAGCTGGACG | -0.119
CCTTACGAGTCAAGGTTATAGCACGGGTGGTACG | 0.509
GTATCAAGGTGAATAGGTCGTTGATGAGTAGGCG | 1.1
CCTCGGAGGACAAAAGGAGGTCAGAGCTGCCAGA | 1.97
TTGCCTAGGTCAGATCGGGCCAGTATACGCTATA | 0.82
GCTTGTAGATCAAGGATAAGAAAGACTAAGCTAA | -0.525
GCTATTACTTGAAAGGGCAACCGAATGATTCTCG | 0.432
GCGACTGGCGCAAAGCAGGTTACCATAAGGTTGG | -0.716
ATCGAAAGGTTGACGAGGTGAGTATACACCGTTT | 2.71

Sequence | PBM binding z-score
AGAACGAGGGCACGCTGAGTCGATAGCAGAGTAG | 0.908
TAGCCTAGGTCATTCAGGGGCCAGTAGAGAAAGC | 3.24
TAATATAGGTAAAAGGTGAAAGTCGGTGTGGTAA | 1.59
CGTCAAAGTTCAACTAAGGTAATGTAAAGCACGC | 4.8
CAAACTAGGTCAAGGTCAAAGACGGTTTGTGCCA | 4.74
CCTTATGGGTCACTCCAGGTTATAGCATCGGAGT | 3.33
GCTTACGGGTCAAAGGTTATTGCATGAATAGAAT | 5.54
AGTCAAAGTTCATTTAGGTAACGTAAGATATGCT | 4.97
GCTATTAGTAGAAAGGGCAACCGAATGATTCTCG | 0.11
TCTCGGAGGACACGAAAGGTCCGAGCTCGACATC | -0.242
GCTCGGAGGTCAAGGTCAGAGCTTTGTCCGTAGA | 5.06
CGAACTAGGTCAAGAACAGTGAATCTCCGCACGC | 1.04
CGAACTAGGTCAAGGACGGTGAATCTCCGCACGC | 1.14
ATCTCTAGGTAACAAGCTCAGTGAAAGAGAGGAC | 0.159
ACAGACAGGTGATGAAGGTAGCTCAGGCTATCAT | -0.287
CAAACTAGGTCAAGAGGTCAAATTCCGCTTCCCG | 6.17
CCGAGTAGGTTATGGGGCATACAGGCAACGGTGA | 0.117
TCTAGCAGGTCAGAGGGTCACTCAAGAGGTACGG | 4
GGAACGAAGGCATTCGAGTTGATAGCATGGCGAT | -0.337
TCTAGTTGGTCACGGACGTCACACACGACGGGTA | 0.743
